Hits are enriched below; roughly 2% of the tested compounds scored in any of these assays.
TDP43 rescue = TDP-43 toxicity inhibition in yeast; 410,000 compounds, 1.8% hits; Potency, µM (top dose mostly 46.1 µM), inactives show at the highest dose growth rescue (activation), most hits filed as activators; AID 652104; TDP-43 expressing yeast growth rescue, BacTiter-Glo, 24 h; further: % of control where 0% means no effect; nearly all actives have a fitted effect of over 50% in size
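Growth rescue of TDP-43-toxic yeast measured as ATP luminescence (BacTiter-Glo). Cells grown to mid-log in raffinose, induced in galactose at OD600=0.02, exposed to compound 24 hr at 30 deg C.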
MBNL1 CUG block = MBNL1-poly(CUG) RNA binding inhibition; TR-FRET MBNL1-His/biotin-(CUG)12 binding, 665/545 ratio; Potency, µM (highest dose often 57.5 µM), for the others: at the highest dose activity change, negative = inhibition, actives largely listed as inhibitors; 280,000 compounds, 0.036% hits; AID 2675; active means well fitted inhibition curve with a large enough effect in the signal ratio, with a control signal flat, not every such curve was filed as active; inconclusive means small, poorly fitted or top-dose-only effect, or effect the other way, or a change in a side signal; inactive means no such curve, though single readings can be large or run the other way; the % refers to the signal ratio; further: on the % scale 0 is the no-effect control and ±100 the full control effect
Target sequence (Q9NR56 whole entry, looked up): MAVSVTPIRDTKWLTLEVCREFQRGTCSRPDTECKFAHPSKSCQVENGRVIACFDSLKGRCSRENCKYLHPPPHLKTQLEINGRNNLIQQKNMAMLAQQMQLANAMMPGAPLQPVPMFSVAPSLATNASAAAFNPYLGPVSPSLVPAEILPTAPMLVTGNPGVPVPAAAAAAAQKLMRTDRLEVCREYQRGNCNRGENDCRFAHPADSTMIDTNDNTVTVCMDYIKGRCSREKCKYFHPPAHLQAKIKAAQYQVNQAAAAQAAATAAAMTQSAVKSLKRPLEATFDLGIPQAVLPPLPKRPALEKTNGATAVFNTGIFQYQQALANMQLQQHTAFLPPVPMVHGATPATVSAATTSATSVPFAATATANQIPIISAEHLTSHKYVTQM
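MBNL1-His + Biotin-(CUG)12, cpd titration 92 nM–58 uM; Tb anti-His Ab 0.055 ng/ul, SA-XL665 5 nM (final); 60 min RT; ratiometric 665/545 nm, Ex 340 nm; normalized to buffer and full-complex controls.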
aSyn rescue = alpha-synuclein toxicity inhibition in yeast; AID 652106; Yeast expressing alpha-synuclein, growth rescue, BacTiter-Glo, 24 h; 370,000 compounds, 0.14% hits; Potency, µM (doses to about 46.1 µM), for inactives: top-dose growth rescue (activation), hits mostly activators; further: % of control where 0% means no effect; nearly all actives have a fitted effect of over 65% in size
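Galactose-induced alpha-syn yeast (OD600=0.02, raffinose-pregrown) + pinned cpd, 24 hr, 30 deg C; growth by BacTiter-Glo luminescence. Growth restoration scores as activation.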
FUS yeast rescue = rescues growth of FUS-expressing yeast | Potency, µM (highest dose often 76.6 µM), usual class: activators | AID 1347120 | 390,000 compounds, 0.24% hits | S. cerevisiae FUS-expressing, growth rescue, OD600, 24 h;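 further: plate controls were DMSO vehicle for no effect and reference control for full effect; nearly all actives have a fitted effect of over 55% in size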
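S. cerevisiae expressing FUS from galactose induction served as the toxicity model. Growth after 24hr at 30C, read as absorbance at 600 nm, indicates suppression of toxicity; compounds dosed at several concentrations.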
GRP78 ERSR act = inducers of ER stress response in human glioma cells | 420,000 compounds, 0.02% hits | AID 602332 | U87-MG GRP78 promoter luciferase reporter, 16 h | Potency, µM, for inactives: at the highest dose activation, most hits filed as activators; further: series mostly up to about 76 µM; % of control where 0% means no effect; nearly all actives have a fitted effect of over 35% in size
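Stably transfected U87-MG glioma cells carrying a GRP78-based luciferase sensor; 16 h compound incubation. Luminescence end-point read 10 min after Bright-Glo addition at room temperature.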
Abeta rescue = A-beta toxicity reversal in yeast. yeast expressing A-beta42, growth rescue, OD600, 48 h; response scale: 0% DMSO, 100% iron-clioquinol control. Potency, µM (doses to about 46.1 µM), hits mostly activators. 410,000 compounds, 0.063% hits; further: nearly all actives have a fitted effect of over 55% in size
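Growth rescue measured by 600 nm absorbance after 48 h yeast culture at 30 C with compound. Values normalized between DMSO and an equimolar ferric chloride plus clioquinol control.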
Starred values were filed as active, the others as inactive; i = inactive; ? = inconclusive; / = no result shown; [ ] = another dose, or the depositor's remark. Unless noted, the call rests on the fitted dose curve; in most records, active means well fitted curve in the direction sought with a large enough effect; inconclusive means small, poorly fitted or top-dose-only effect, or another doubt; inactive means no such curve, though single readings can be large; an effect the other way counts as inactive or inconclusive. Potency means the concentration at half of the fitted maximal effect.

SMILES	TDP43 rescue	MBNL1 CUG block	aSyn rescue	FUS yeast rescue	GRP78 ERSR act	Abeta rescue
CN1C(=O)/C(=N\OC(=O)c2cccc3ccccc23)c2ccccc21	18µM*	?	?	i	-3%	i
O=C(N/N=C/c1cc(Br)ccc1O)c1ccccc1Cl	14µM*	-1%[11.5 µM]	10µM*	i	-2%	i
CCOC(=O)NCc1ccc(Cl)c(Cl)c1	18µM*	-10%	8%	i	1%	i
O=S(=O)(NCc1ccc(F)cc1)c1ccc(Br)cc1Br	22µM*	/	20µM*	i	-5%	i
CCC(=O)NCc1nc(-c2cccc(NC(=O)c3ccc(C)s3)c2)oc1C	/	/	/	/	-2%	/
CCOC(=O)n1c(=O)n(Cc2ccc(Cl)cc2Cl)c2ccccc21	22µM*	0%	19%	i	-4%	i[9.22 µM]
Fc1ccc(-c2csc(-c3ccncc3)n2)cc1	13µM*	27%	3%	i	3%	i
Cc1cc(Cl)c2oc(C(=O)N3CCN(c4cnccn4)CC3)c(C)c2c1	5%	/	12%	i	5%	i
O=C1NN=C(c2ccc(Cl)cc2)CC1c1cccc(Br)c1 (configuration not stated)	13µM*	14%	?	i	-7%	i
Cc1ccc(-n2c(SCC(=O)Nc3ccc4c(c3)OCCO4)nnc2-c2ccccn2)cc1	/	/	/	i	/	/
Cc1ccc(-c2nc3sccn3c2Nc2ccccc2C)cc1	35µM*	/	/	?	0%	i
CCN1CCN(C(=O)c2sc3ncnc(NCC4CCCO4)c3c2C)CC1 (configuration not stated)	/	/	/	/	-4%	/
CC1CCCN(c2ccc(C(=O)NCc3ccco3)cc2[N+](=O)[O-])C1 (configuration not stated)	14µM*	/	10%	i	-1%	i
O=C(c1cccc(Cl)c1)N1c2nc(-c3ccco3)nn2C2(CCCCC2)[C@@H]2CCCC[C@@H]21	8%	/	/	i	-2%	i
CC(NCCN(C)C)C1CCC2C3CCc4cc(O)ccc4C3CCC12C (configuration not stated)	0.32µM*	/	-1%	/	-3%	i
COc1cc2c(cc1OC)/C(=C/C(=O)c1ccccc1F)NCC2	10%	7%	9%	i	-3%	i
CC(C)Cn1cnc2c(SCc3ccccc3F)nc(N)nc21	?	/	9%	/	4%	i
COC(=O)C1CCN(Cc2ccc3c(c2)CN(C(=O)c2cc(C)on2)CCO3)CC1	/	/	/	/	-6%	/
Cc1c(C(=O)N(C)Cc2ccc(F)cc2)sc(=O)n1Cc1ccc(Cl)c(Cl)c1	22µM*	/	?	i	-3%	?
O=S(=O)(NCC(c1ccco1)N1CCc2ccccc21)c1ccccc1 (configuration not stated)	22µM*	/	10%	i	-4%	i
Cc1c(C(=O)Nc2cccc(F)c2)cnn1-c1ccccc1	10µM*	-3%	6%	i	1%	i
COc1cccc(C2=CC(=O)C[C@H](c3ccc(Cl)cc3)C2)c1	13µM*	/	11%	?	-4%	i
FC(F)(F)c1cc(-c2ccccc2)nc(NCC2CCCO2)n1 (configuration not stated)	13µM*	-2%	-16%	i	-2%	i
CC(=O)NC(C)(c1ccccc1)c1nc(-c2csc3ccccc23)cs1 (configuration not stated)	35µM*	/	7%	?	-5%	i
COCC1=C(C(=O)OC(C)OC(=O)OC(C)C)N2C(=O)C(NC(=O)/C(=N/OC)c3csc(N)n3)[C@H]2SC1 (some centres not stated)	/	/	/	/	-3%	/
SMILES	TDP43 rescue	MBNL1 CUG block	aSyn rescue	FUS yeast rescue	GRP78 ERSR act	Abeta rescue
O=C(c1ccc(Cl)cc1)N1CCN(C(=O)c2ccco2)CC1	-4%	6%	2%	i	-6%	i
CCCCc1ccc(S(=O)(=O)NC(=O)C2(C)CCN2C(=O)CCc2cccs2)cc1 (configuration not stated)	35µM*	/	1%	i	2%	i
O=c1[nH][nH]c2c1[C@@H](c1ccc(F)cc1)O[C@H](C1CCCCC1)C2	14%	/	-2%	i	/	i
Cc1csc(SCC(=O)NCC2Cc3cc(-c4cncnc4)ccc3O2)n1 (configuration not stated)	/	/	/	/	-1%	/
CC(C)N1CCCCC(NC(=O)c2cccc(F)c2)C1=O (configuration not stated)	/	/	/	i	/	/
O=C(Nc1cccc(C(F)(F)F)c1)c1sc(Cl)nc1C(F)(F)F	13µM*	1%	-23%	i	-4%	10µM*
Cn1cc(C(=O)c2cccc(Cl)c2Cl)cc1C(=O)O	0%	2%	-2%	i	0%	i
Cc1ccc(S(=O)(=O)NC(Cc2ccccc2)C(=O)NN)cc1 (configuration not stated)	2%	8%	-1%	i	-2%	i
COc1ccc(Br)cc1S(=O)(=O)NCCc1cccs1	20µM*	/	?	i	-4%	i
Cc1nc(S(=O)(=O)N2CCOCC2)c(C#N)c(C)c1Cl	13µM*	0%	4%	i	-3%	i
C=CC1=C(C)C2=NC1=CC1=NC(=CC3=NC(=CC4=NC(=C2)C(C)=C4CCC(=O)O)C(CCC(=O)O)=C3C)C(C=C)=C1C.[Zn]	/	/	/	/	-4%	/
CCOc1cccc(C(=O)NC(=S)Nc2cccc(C)c2)c1	35µM*	-15%	-22%	i	8%	?
Fc1cccc(Cc2c(-c3ccco3)nc3c4ccccc4ccn23)c1	35µM*	/	13%	i	0%	i
COC(=O)c1cccc(NC(=O)COc2cccc([N+](=O)[O-])c2)c1	11µM*	?	0%	i	9%	i
CCc1nnc(NC(=O)C2Cc3ccccc3CN2S(=O)(=O)c2cccs2)s1 (configuration not stated)	0%	-9%	3%	i	0%	i
CC12CCC(C(=O)Nc3cccc(Cl)c3)(C(Br)C1=O)C2(C)C (configuration not stated)	20µM*	-9%	12%	/	-5%	i
CCOc1ccc(C(=O)Nc2ccc(N3CCCC3)cc2)cc1	-12%	10%	-10%	35µM*	-2%	i
O=C(N/N=C/c1c[nH]c2ccccc12)c1cccc(Cl)c1	13%	0%	-4%	i	10%	i
COc1ccc(C(=O)OCc2cc(=O)n3c(C)csc3n2)cc1F	15%	/	7%	/	2%	i

High-throughput results from PubChem.
